What all share (experiment): NCI-60 one-dose screen, 48 h (100 = growth as untreated, 0 = no growth, -100 = all killed)
Common to all, as to conditions: 10 µM

The subject of assay [1] is HT29 colon.
For assay [2], the system named is SNB-75 CNS.
Assay [3] relates to SNB-19 CNS.
Assay [4] relates to U251 CNS.
Assay [5] has as its system PC-3 prostate.
Assay [6] deals with SK-MEL-5 melanoma.
The test system of assay [7] is UACC-62 melanoma.
For assay [8], the system named is LOX IMVI melanoma.
The test system of assay [9] is SK-MEL-28 melanoma.
For assay [10], the system named is SK-MEL-2 melanoma.
In assay [11] the test system is EKVX NSCLC.
The test system of assay [12] is SN12C renal.
The test system of assay [13] is UO-31 renal.
For assay [14], the system named is TK-10 renal.
The test system of assay [15] is ACHN renal.
The test system of assay [16] is CAKI-1 renal.
In assay [17] the test system is CCRF-CEM leukemia.
Assay [18] has as its system MOLT-4 leukemia.
In assay [19] the test system is SR leukemia.
The test system of assay [20] is A498 renal.

About 83,000 compounds went through this panel and 20% of them were active in at least one assay; those are over-represented in the sample as a whole.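 Activity criterion: percent growth below 10, measured after cells in 96-well plates were exposed to a single compound concentration for 48 hours.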 Unmarked numbers belong to inactive results. Activity calls are given as the source filed them.

`Cc1cn(C2CCCCO2)c(=O)nc1NO` (stereo not drawn): the growth in assay [1] is 110%; in assay [2], 99.3%; in assay [3], 105%; in assay [4], 112%; in assay [5], 104%; in assay [6] it was 108%. The growth in assay [7] is 104%; in assay [8], 110%; in [9] it was 116%; in assay [10], 120%; in assay [11] it was 92.9%; in assay [12], 103%. Also, the growth in [13] was 101%; in assay [14], 103%; in assay [15], 110%; in [16], 108%; in assay [17] it was 102%; in [18], 99.1%. For the same compound, in [19], the growth is 116%.
With `COc1cc(-c2nnc(-c3c(-c4ccc(F)cc4)nc4ccccn34)o2)cc(OC)c1OC`, the growth was 84.3% in assay [1]; 2.43% (active) in assay [2]; 78.4% in assay [3]; 59.5% in assay [4]; 90.7% in assay [5]; 63.3% in assay [6]. For the same compound, the growth in [7] is 89.9%; in assay [8], 69.7%; in assay [9] it was 87.5%; in assay [10] it was 106%; in [11], 97%; in assay [12], 68.2%. For the same compound, the growth in assay [13] is 62.9%; in assay [14] it was 89.7%; in assay [15], 51.8%; in [16], 91.3%; in [20] it was 62.7%; in [17], 89.1%. The figures for the growth in [18] and in assay [19] were 89.6% and 25.3%, respectively.
For the compound `CCN(CC)CCNc1ccc(CO)c2oc3cc(Cl)ccc3c(=O)c12`, the growth in [1] is 52.8%; in [2] it was 69.7%; in assay [3], 97%; in [4], 79.7%; in assay [5] it was 77.4%; in [6] it was 53.9%. For the same compound, the growth in assay [7] is 73.1%; in [8], 70.5%; in assay [9] it was 97.8%; in assay [10] it was 128%; in assay [11], 88.7%; in assay [12], 76.3%. In addition, the growth in [13] was 54.4%; in assay [14], 82.7%; in assay [15], 60.9%; in [16] it was 87.3%; in assay [20], 50.9%; in assay [17] it was 66.6%. For the same compound, the results for the growth in assay [18] and in [19] were 62.3% and 50.1%, respectively.
Regarding `CCN(CC)CCC(CNc1c(C)cnc2cc(Cl)ccc12)c1ccc(Cl)c(Cl)c1` (stereo not drawn), the growth was 11.6% in [1]; 59.2% in assay [2]; 71.7% in [3]; 46.4% in assay [4]; 49.4% in assay [5]; -92.3% (active) in assay [6]. Moreover, the growth in [7] was -48.5% (active); in assay [8], 37.8%; in [9], -75.3% (active); in assay [10] it was 107%; in [11], 73.5%; in assay [12] it was 59.1%. In addition, the growth in [13] is 44.5%; in [14], 94.4%; in assay [15], 54.8%; in assay [16] it was 62.1%; in assay [20], 24.6%; in [17] it was 30.3%. The figures for the growth in assay [18] and in [19] were 25.2% and -19.1% (active), respectively.
Turning to `COc1ccc2c(c1)C(=O)c1c-2c(OCCN2CCCCC2)nc2ccc(OC)cc12`, the growth was 1.76% (active) in assay [1]; 20.8% in assay [2]; 32.3% in assay [3]; 12% in assay [4]; 43.3% in assay [5]; 22.1% in assay [6]. For the same compound, the growth is 20.6% in [7]; -52.9% (active) in [8]; 72.3% in assay [9]; 7.82% (active) in assay [10]; 39.6% in assay [11]; 20% in [12]. The growth in assay [13] was -6.08% (active); in [14], 41.1%; in assay [15], 9.5% (active); in assay [16] it was -11.5% (active); in [20], 53.7%; in assay [17] it was 14.3%. The growth in [18] was 8.36% (active); in assay [19], 2.46% (active).
As for `O=C(N/N=C/c1ccccc1O)C(O)(c1ccccc1)c1ccccc1`, the growth in assay [1] was 49.7%; in assay [2], 68.8%; in assay [3], 66%; in assay [4], 45.9%; in assay [5] it was 55.5%; in [6], 62.1%. Further, the growth in assay [7] was 51.9%; in [8], 25.7%; in assay [9], 69.7%; in assay [10], 107%; in assay [11], 20%; in [12] it was 66.3%. The growth in assay [13] is 23.7%; in [14], 53.9%; in assay [15], 35.5%; in assay [16], 23%; in [17], 24.7%; in assay [18], 31.2%. In addition, the growth in assay [19] was 42.6%.
With `COc1cc(-c2cc(C(=O)N3CCN(C(=O)c4ccccc4NCc4ccco4)CC3)nc3cc(-c4ccccc4)nn23)cc(OC)c1OC`, the growth in [1] was 1.33% (active); in [2], 8.05% (active); in assay [3] it was 45.4%; in assay [4], 24.7%; in [5] it was 15.8%; in assay [6], 3.81% (active). For the same compound, the growth is 39.7% in assay [7]; 30% in assay [8]; 59.3% in [9]; 10.5% in assay [10]; 49% in [11]; 44.4% in assay [12]. In addition, the growth in [13] is 6.15% (active); in [14], 35.8%; in [15], 53.6%; in [16], 12%; in assay [20] it was -0.0574% (active); in assay [17], 19.3%. In addition, the growth was 37.8% in assay [18] and -2.88% (active) in [19].
With `CCCN(CCC)CCC(O)c1cc2c(c3ccccc13)CCCC2` (stereo not drawn), the growth in assay [1] is 52.3%; in assay [2], 75.7%; in [3] it was 90.5%; in assay [4], 83.5%; in [5] it was 80.9%; in assay [6], 94.7%. Also, the growth in assay [7] was 81.7%; in assay [8], 89%; in [9], 98.1%; in [10], 108%; in [11] it was 87.9%; in [12] it was 82%. Besides, the growth in assay [13] was 71.4%; in assay [14] it was 101%; in assay [15] it was 86.9%; in [16], 96.1%; in assay [20] it was 74.4%; in assay [17] it was 93.8%. For the same compound, the results for the growth in assay [18] and in assay [19] were 92.9% and 75.3%, respectively.
